For seven compounds, Potency, outcome and activity change, positive = activation results are on record in PubChem BioAssay (Tox21).

Structures are written as SMILES. Unmarked numbers belong to inactive results. Results filed as inconclusive are left out. Active and inactive are the calls of the source. Unless noted, the call rests on the fitted dose curve; in most records, active means well fitted curve in the direction sought with a large enough effect in the repeat runs; inconclusive means weak or mixed curves; inactive means no such curve, though single readings can be large; an effect the other way counts as inactive or inconclusive.

Test [1] in a line: qHTS assay to identify small molecule antagonists of the estrogen related receptor (ERR) signaling pathway from Tox21 library - cell viability counter screen (AID 1224834). Further: nearly all actives have a fitted effect of over 30% in size. Further: potency means the concentration at half of the fitted maximal effect. As to conditions: ERR reporter cells viability, CellTiter-Fluor, 17.5 h; series mostly up to 92.4 µM. In a few lines: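 Compounds in DMSO were pinned onto ERR cells that had been incubated for 6 h, and the plates were held at 37 C for 17.5 h. CellTiter-Fluor reagent was then added and fluorescence was measured after 30 min.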
In general terms: In qHTS, concentration-response curves come from the screen itself.

Test [2] in a line: qHTS assay to identify small molecule agonists of the constitutive androstane receptor (CAR) signaling pathway - cell viability counter screen (AID 1224836). Further: nearly all actives have a fitted effect of over 45% in size. Further: potency means the concentration at half of the fitted maximal effect. As to conditions: HepG2-CYP2B6-hCAR viability, CellTiter-Fluor, 23 h, PK11195 added to every well; series mostly up to 92.4 µM. In a few lines:
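Counter screen multiplexed with the CAR reporter readout: HepG2 cells co-transfected with hCAR and the CYP2B6-2.2kb construct receive a 15-concentration compound series and 0.75 uM PK11195 (final), then CellTiter-Fluor fluorescence is read after 23 h.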

The nature of test [3]: qHTS assay to identify small molecule antagonists of the constitutive androstane receptor (CAR) signaling pathway - cell viability counter screen (AID 1224837). Further: nearly all actives have a fitted effect of over 45% in size. Further: potency means the concentration at half of the fitted maximal effect. To be noted: HepG2-CYP2B6-hCAR viability, CellTiter-Fluor, 23 h, co-treated with 50 nM CITCO; series mostly up to 92.4 µM. In short, it runs like this:
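Cells are seeded, rested 4 hr at 37 C/5% CO2, dosed with compound (15-point series) and 50 nM CITCO, incubated a further 23 hr, and then CellTiter-Fluor reagent is added before fluorescence is read. The line is HepG2 with stable hCAR and CYP2B6-2.2kb.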

The nature of test [4]: qHTS assay to identify small molecule antagonists of the estrogen related receptor signaling pathway with the pleiotropic PPARgamma coactivator (PGC) from Tox21 10K library - cell viability counter screen (AID 1224840; active means well fitted cell-killing curve with a large enough effect in the repeat runs, not every such curve was filed as active; further: nearly all actives have a fitted effect of over 40% in size). As to conditions: PGC/ERR reporter cells viability, CellTiter-Fluor, 17.5 h; series mostly up to 92.4 µM. In a few lines:
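Cell viability is measured by CellTiter-Fluor fluorescence in PGC/ERR cells that receive compounds after a 6-hour attachment period and are then incubated 17.5 hours at 37 C.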

Test [5] deals with Thyrotropin receptor (Homo sapiens) (UniProt P16473). The experiment in a line: qHTS assay to identify small molecule agonists of the thyroid stimulating hormone receptor (TSHR) signaling pathway (AID 1224843; calls by dose curve; further: nearly all actives have a fitted effect of over 45% in size). As to conditions: TSHR-HEK293 cells, cAMP HTRF, agonist mode, 30 min; series mostly up to 92.4 µM. In short, it runs like this:
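A cell-based cAMP HTRF format was run in TSHR-transfected HEK293 cells, 800 per well. Treatment: 30 min, room temperature. Detection: 1 h with labelled cAMP and anti-cAMP cryptate. Concentration-response over 15 points, three replicates.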

Test [6] is described as follows: qHTS assay to identify small molecule agonists of the hypoxia (HIF-1) signaling pathway - cell viability counter screen (AID 1224844; calls by dose curve; further: nearly all actives have a fitted effect of over 50% in size; further: potency means the concentration at half of the fitted maximal effect). As to conditions: HRE-bla ME-180 viability, CellTiter-Glo luminescence, 17 h; series mostly up to 76.8 µM. In short, it runs like this: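 Viability counter screen: HRE-bla ME-180 cells plated 5 hrs before compound addition, treated 17 hrs at 37C and 5% CO2, then CellTiter-Glo added after the FRET reporter read; luminescence after 30 min.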

A short description of test [7]: qHTS assay to identify small molecule agonists of H2AX (AID 1224845; active means well fitted activation curve with a large enough effect in the signal ratio in the repeat runs, not every such curve was filed as active; the % refers to the signal ratio). As to conditions: CHO-K1 phospho-H2AX Ser139 HTRF, 3 h; series mostly up to 154 µM. In short, it runs like this: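 Phospho-H2AX Ser139 measured by HTRF (ex 320 nm; em 665 and 620 nm) after 24 hr antibody incubation. Compounds, 15 concentrations, 0.76% DMSO, were applied to CHO-K1 cells for 3hr at 37C before lysis.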

Test [8] in a line: qHTS assay to identify small molecule agonists of the hypoxia (HIF-1) signaling pathway (AID 1224846; active means well fitted activation curve with a large enough effect in the signal ratio in the repeat runs, not every such curve was filed as active; the % refers to the signal ratio). To be noted: HRE-bla ME-180 cells, beta-lactamase ratio, 17 h; series mostly up to 76.8 µM. In a few lines:
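Agonist mode reporter screen. ME-180 cells stably expressing bla under HRE control received test compounds in DMSO for 17 hrs (37C, 5% CO2), and beta-lactamase activity was then detected with the CCF4-AM FRET substrate.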

Test [9] is described as follows: qHTS assay to identify small molecule agonists of H2AX - cell viability counter screen (AID 1224847; calls by dose curve; further: top concentration of the series differs between compounds; nearly all actives have a fitted effect of over 30% in size). To be noted: CHO-K1 viability, CellTiter-Glo luminescence, 3 h; series mostly up to 154 µM. In a few lines: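 We seed wild-type CHO-K1 cells overnight, treat them for 3 hr at 37C with compounds in 15-concentration series, and quantify remaining viability by CellTiter-Glo luminescence.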

Test [10] can be described thus: qHTS RealTime-Glo MT Cell Viability Assay in HepG2 cells - 24 hour (AID 1224867). Further: nearly all actives have a fitted effect of over 50% in size. As to conditions: RealTime-Glo luminescence; series mostly up to 76.8 µM. In a few lines:
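Cell number in HepG2 cultures estimated from NanoLuc luminescence generated by metabolic reduction of a prosubstrate by living cells. The homogeneous, nonlytic format allowed repeated reads at 0, 8, 16, 24, 32 and 40 h of compound exposure.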

Test [11] can be described thus: qHTS RealTime-Glo MT Cell Viability Assay in HEK293 cells - 32 hour (AID 1224868). Further: nearly all actives have a fitted effect of over 50% in size. Further: potency means the concentration at half of the fitted maximal effect. To be noted: RealTime-Glo luminescence; series mostly up to 76.8 µM. In short, it runs like this: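 Homogeneous bioluminescent viability format in HEK293 cells (600 cells/well). Following 5 h at 37 C/5% CO2, 23 nL compound was pintooled; the signal was measured repeatedly during 40 h incubation.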

Test [12] is described as follows: A CellTox Green Cytotoxicity Assay to monitor cytotoxicity in HEK293 cells - 0 hour (AID 1224869). Further: nearly all actives have a fitted effect of over 50% in size. As to conditions: CellTox Green fluorescence; series mostly up to 76.8 µM. In short, it runs like this: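 Dead-cell fluorescence measured kinetically: asymmetric cyanine dye, HEK293, 600 cells/well, 5 h settle, 23 nL cpd/DMSO, 37 C, reads 0–40 h every 8 h.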
The nature of test [13]: qHTS RealTime-Glo MT Cell Viability Assay in HepG2 cells - 40 hour (AID 1224870). Further: nearly all actives have a fitted effect of over 50% in size. As to conditions: RealTime-Glo luminescence; series mostly up to 76.8 µM. In a few lines: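 Real-time viability: cells seeded at 600 per well together with NanoLuc and cell-permeant prosubstrate, compounds added after 5 h incubation. Luminescence tracked at 0, 8, 16, 24, 32 and 40 h of exposure.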

For test [14], the target named is Nuclear receptor subfamily 1 group I member 3 (Homo sapiens) (UniProt Q14994). The test is described as follows: qHTS assay to identify small molecule antagonists of the constitutive androstane receptor (CAR) signaling pathway (AID 1224838). Further: nearly all actives have a fitted effect of over 40% in size. Further: potency means the concentration at half of the fitted maximal effect. As to conditions: HepG2-CYP2B6-hCAR luciferase, CITCO-stimulated, 24 h; series mostly up to 92.4 µM. In short, it runs like this: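 Luminescence from a CYP2B6-2.2kb promoter reporter in hCAR-expressing HepG2 cells reflects CAR signaling. Cells received compounds at 15 concentrations and 50 nM CITCO (final), then incubated 24 h at 37 C/5% CO2.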

For test [15] the target is unchanged. The test is described as follows: qHTS assay to identify small molecule agonists of the constitutive androstane receptor (CAR) signaling pathway (AID 1224839). Further: nearly all actives have a fitted effect of over 15% in size. Further: potency means the concentration at half of the fitted maximal effect. To be noted: HepG2 hCAR CYP2B6-luciferase, agonist mode, 24 h; series mostly up to 92.4 µM. In a few lines:
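A 15-concentration quantitative screen uses HepG2 cells co-transfected stably with human CAR and CYP2B6-2.2kb reporter. Treatment lasts 24 h with 0.75 uM PK11195 final present; ONE-Glo luminescence is the signal.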

Test [16] is described as follows: qHTS assay to identify small molecule agonists of the estrogen related receptor signaling pathway with the pleiotropic PPARgamma coactivator (PGC) from Tox21 10K library (AID 1224842). Further: nearly all actives have a fitted effect of over 15% in size. To be noted: PGC/ERR reporter cell line, luciferase ONE-Glo, 18 h; series mostly up to 92.4 µM. In a few lines: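 Luminescence from One-Glo (30 min, room temperature) measured after PGC/ERR cells had 18 h at 37 C with pinned compound (23 nL in DMSO). Cells had been seeded at 2,000 per well and pre-incubated 6 h.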

Test [17] in a line: qHTS assay to identify small molecule antagonists of the estrogen related receptor (ERR) signaling pathway from Tox21 library (AID 1224848). Further: nearly all actives have a fitted effect of over 50% in size. Further: potency means the concentration at half of the fitted maximal effect. To be noted: ERR reporter cell line, luciferase antagonist mode, 18 h; series mostly up to 92.4 µM. In a few lines: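 ERR cell line, 2,000 cells/well. 6 h settle, then compound (DMSO) added; 18 h at 37 C; ONE-Glo luminescence after 30 min RT.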

Test [18] can be described thus: qHTS assay to identify small molecule agonists of the estrogen related receptor (ERR) signaling pathway from Tox21 library (AID 1224849; calls by dose curve; further: nearly all actives have a fitted effect of over 15% in size). As to conditions: ERR reporter cell line, ONE-Glo luciferase, 18 h; at 92.4 µM (top of the series) unless noted. In short, it runs like this: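 Quantitative HTS in agonist format: NTP ERR cell line, compounds transferred in DMSO after 6 h plating, 18 h incubation at 37 C, ONE-Glo luminescence endpoint.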
On the % scale 0 is the no-effect control and ±100 the full control effect.

Thyrotropin receptor (Homo sapiens), sequence (P16473 whole entry, looked up): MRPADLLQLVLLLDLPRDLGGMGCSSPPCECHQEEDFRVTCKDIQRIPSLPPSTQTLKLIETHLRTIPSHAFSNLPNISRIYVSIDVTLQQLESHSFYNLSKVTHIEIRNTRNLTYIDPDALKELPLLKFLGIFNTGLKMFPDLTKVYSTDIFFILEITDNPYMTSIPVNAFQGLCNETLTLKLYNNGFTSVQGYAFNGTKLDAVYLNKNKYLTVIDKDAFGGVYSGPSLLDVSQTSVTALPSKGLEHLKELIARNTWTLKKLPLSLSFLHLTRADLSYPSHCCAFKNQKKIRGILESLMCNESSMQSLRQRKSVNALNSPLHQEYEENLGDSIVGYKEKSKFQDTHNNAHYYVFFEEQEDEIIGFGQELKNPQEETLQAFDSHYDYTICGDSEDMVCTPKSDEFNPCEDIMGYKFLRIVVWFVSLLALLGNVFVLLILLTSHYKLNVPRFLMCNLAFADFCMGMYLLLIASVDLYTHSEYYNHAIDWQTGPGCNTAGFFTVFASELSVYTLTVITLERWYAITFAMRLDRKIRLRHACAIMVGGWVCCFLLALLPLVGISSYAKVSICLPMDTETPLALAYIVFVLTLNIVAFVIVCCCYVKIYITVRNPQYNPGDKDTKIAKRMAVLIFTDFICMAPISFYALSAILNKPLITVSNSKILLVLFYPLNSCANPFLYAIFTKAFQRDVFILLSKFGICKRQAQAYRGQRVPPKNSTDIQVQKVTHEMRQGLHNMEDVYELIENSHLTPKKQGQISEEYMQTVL
Nuclear receptor subfamily 1 group I member 3 (Homo sapiens), sequence (Q14994 whole entry, looked up): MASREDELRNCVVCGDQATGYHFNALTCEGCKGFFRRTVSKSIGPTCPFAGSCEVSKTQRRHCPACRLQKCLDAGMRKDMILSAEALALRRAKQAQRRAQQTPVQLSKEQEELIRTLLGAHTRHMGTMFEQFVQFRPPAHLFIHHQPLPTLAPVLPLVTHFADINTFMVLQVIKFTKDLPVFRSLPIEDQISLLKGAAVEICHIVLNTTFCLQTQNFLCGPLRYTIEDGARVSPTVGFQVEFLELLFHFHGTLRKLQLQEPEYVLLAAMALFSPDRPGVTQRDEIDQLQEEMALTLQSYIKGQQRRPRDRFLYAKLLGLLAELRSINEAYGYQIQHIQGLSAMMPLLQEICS

Turning to `BrCC(Br)c1ccccc1` (configuration not stated), the Potency result in [1], in [2], in test [3], in [4], in test [5] and in test [6] was “inactive” in each case. For the same compound, the Potency result in [7], in [9], in [10], in test [11], in test [12] and in test [13] was “inactive” each time. Besides, in test [8], the outcome was inactive.
As to `CCCSP(=O)(OCC)SCCC`, the Potency entry in test [1], in test [2], in test [3], in test [14], in test [4] and in test [6] was “inactive” each time. Also, the Potency result in test [7], in test [9], in test [10], in test [11], in test [12] and in test [13] was “inactive” each time. Further, the Potency in [15] was 25200 nM (active). Besides, in [8], the result was inactive.
Regarding `CCCCCCCCCCCCBr`, the Potency entry in [1], in test [2], in test [3], in test [14], in [15] and in [4] was “inactive” in each case. Further, the Potency entry in test [5], in test [7], in test [10], in test [11], in test [12] and in test [13] was “inactive” throughout. Also, the outcome in test [8] was inactive.
Turning to `CC(C)CBr`, the Potency result in test [1], in test [2], in test [3], in test [14], in [15] and in test [4] was “inactive” throughout. For the same compound, the Potency result in test [16], in test [5], in test [6], in [7], in [9] and in test [17] was “inactive” in each case. Also, the Potency result in [10], in [11], in test [12] and in test [13] was “inactive” in each case. The outcome in test [8] was inactive. Besides, the activity change, positive = activation in [18] was 2.25%.
For the compound `S=C(SSC(=S)N1CCCCC1)N1CCCCC1`, the Potency in test [1] is 531 nM (active); in test [2] it was 841 nM (active); in [3], 335 nM (active); in test [14] it was 376 nM (active); in test [6], 338 nM (active); in [17], 473 nM (active). The Potency in test [11] was 15100 nM (active). For the same compound, the Potency result in test [15], in [16] and in test [5] was “inactive” in each case.
Take `O=c1oc2ccccc2c(O)c1Cc1c(O)c2ccccc2oc1=O`: the Potency result in [1], in [2], in test [3], in test [14], in [4] and in test [16] was “inactive” in each case. Besides, the Potency entry in [6], in test [9], in test [10], in [11], in test [12] and in [13] was “inactive” each time. Further, the activity change, positive = activation in test [18] was -18.2% [at 42.5 µM].
For the compound `CCOP(=S)(OCC)SCS(=O)(=O)CC`, the Potency entry in test [1], in test [2], in [3], in test [14], in test [15] and in test [4] was “inactive” each time. Further, the Potency result in [16], in test [5], in [6], in test [9], in test [17] and in test [10] was “inactive” in each case. Moreover, the Potency result in test [12] and in test [13] was “inactive” each time. Moreover, the outcome in [8] was inactive. For the same compound, the activity change, positive = activation in test [18] was -5.31%.
